Source: PubChem BioAssay (National Center for Advancing Translational Sciences (NCATS))
Cruzain inh Det: qHTS Assay for Promiscuous and Specific Inhibitors of Cruzain (with detergent); purified cruzain, Z-FR-AMC fluorescence, 0.01% Triton; Potency, µM, actives largely listed as inhibitors; actives 0.43% (n = 200,000); AID 1478, 2009; note: nearly all actives have a fitted effect of over 40% in size
Target sequence (P25779 123-467 limits assumed): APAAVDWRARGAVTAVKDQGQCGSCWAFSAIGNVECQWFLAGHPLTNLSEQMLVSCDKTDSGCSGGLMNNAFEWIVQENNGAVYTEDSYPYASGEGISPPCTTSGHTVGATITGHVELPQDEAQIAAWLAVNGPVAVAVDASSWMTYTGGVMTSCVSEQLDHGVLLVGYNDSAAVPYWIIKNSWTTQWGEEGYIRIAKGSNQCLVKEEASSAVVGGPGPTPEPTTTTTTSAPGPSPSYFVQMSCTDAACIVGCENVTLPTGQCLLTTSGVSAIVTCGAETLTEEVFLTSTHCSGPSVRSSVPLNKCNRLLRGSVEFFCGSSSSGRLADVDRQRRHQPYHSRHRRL
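Z-FR-AMC hydrolysis (2 uM substrate) by cruzain (1.5 nM) monitored kinetically at ex 360/em 450 nm after 15 min room-temperature compound exposure; 0.01% Triton X-100, pH 5.5, 5 mM DTT.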
Cruzain noTriton: qHTS Assay for Promiscuous and Specific Inhibitors of Cruzain (without detergent) | Cruzipain (Trypanosoma cruzi), P25779 | purified cruzain, Z-FR-AMC fluorescence, no detergent | Potency, µM, actives largely listed as inhibitors | actives 2.3% (n = 200,000) | AID 1476, 2009; note: nearly all actives have a fitted effect of over 40% in size
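Purified cruzain at 1.5 nM, pre-incubated 15 min with compound at room temperature in 100 mM sodium acetate pH 5.5, 5 mM DTT, 0.00005% Triton X-100. Reaction started with 2 uM Z-FR-AMC; AMC fluorescence increase over 60 s gives rate.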
A number is an active result; – = inactive; ? = inconclusive; ! = not active in a repeat. Only some compounds are listed: those with a hit (about 2.4% of all), similar ones and a draw of the others. Calls come from the whole dose curve; as a rule, active = well fitted curve in the direction sought with a large enough effect; inconclusive = small, poorly fitted or top-dose-only effect, or another doubt; inactive = no such curve, though single readings can be large; an effect the other way counts as inactive or inconclusive.

SMILES	Cruzain inh Det	Cruzain noTriton
COC(=O)CC1c2cc(OC)c(OC)cc2CCN1C(=O)Nc1ccc(C)cc1Cl (stereo unspecified)	–	–
O=C(Cc1nnc(NC(=O)Nc2ccccc2)s1)NCc1ccccc1	–	–
C=C(C)Cn1c(SCC#N)nc2ccccc2c1=O	–	–
Cc1cc2c(cc1Cl)C(c1ccccc1C)CC(=O)O2 (stereo unspecified)	–	–
CC(=O)c1ccc(N2CCN(C(=O)C3CCN(S(=O)(=O)c4c(C)noc4/C=C/c4ccccc4F)CC3)CC2)cc1	–	–
Cn1c(=O)cnc2cnc(Nc3ccccc3)nc21	–	25.1µM
COCCNc1ncnc2ccc(-c3ccccc3C)cc12	–	–
CC(C)CC(=O)Nc1nc2nc(-c3ccccc3)cc(=O)n2[nH]1	–	–
O=C(/C(=C(\[O-])c1ccccc1)[n+]1ccc2ccccc2c1)c1ccccc1	–	?
CCc1nc(Nc2ccc(F)c(Cl)c2)c2c3c(sc2n1)CCCC3	–	–
Cc1cc2oc3c(c(=O)c2cc1C)C(c1ccc(C(C)C)cc1)N(c1nc(C)c(C)s1)C3=O (stereo unspecified)	–	–
COc1ccc(/C=N/Nc2nc(-c3cccc(S(=O)(=O)N4CCCC4)c3)cs2)cc1OC	–	–
Cc1ccc(NC(=O)N2CCc3c([nH]c4ccccc34)C2c2ccccc2F)c(Cl)c1 (stereo unspecified)	–	?
COc1cc2ccc(=O)oc2cc1O	25.1µM!	31.6µM
CCOC(=O)c1ccc(NC(=O)Nc2cc(C)on2)cc1	–	15.8µM
Cn1ncc2c(NCc3ccc(Cl)cc3)ncnc21	–	–
Cc1cc(NC(=O)c2ccc(F)cc2F)n(-c2nc3ccccc3[nH]2)n1	–	20µM
COc1ccccc1-n1cc(-c2ccc(C)cc2)nc1S(=O)(=O)CC(=O)Nc1ccccc1C(F)(F)F	–	–
CCc1ccc(-c2nc(NC(=S)NC(=O)c3cccs3)sc2C)cc1	–	3.98µM
CCC1CN(C(=O)C2CCN(S(=O)(=O)c3c(C)noc3/C=C/c3ccccc3F)CC2)c2cc(Cl)ccc2O1 (stereo unspecified)	–	3.2µM
Cc1cnc(NC(=O)CSc2nc3ccccc3s2)s1	–	–
CCC1CCCCN1Cc1cn2c(-c3ccc(Br)cc3)nnc2s1 (stereo unspecified)	–	–
[Cu].[NH-][C@H](CC(=O)O)C(=O)O.[NH-][C@H](CC(=O)O)C(=O)O	–	–
COc1cc(=O)n(C)c2c(OC[C@@H](O)C(C)(C)O)cccc12	–	–
COc1cc([N+](=O)[O-])ccc1NC(=O)N1CCC2(CC1)Nc1cc(F)ccc1-n1cccc12	–	25.1µM
SMILES	Cruzain inh Det	Cruzain noTriton
C/C(=N\NC(=O)c1ccncc1)c1ccc2ccccc2c1O	–	–
Nc1c(C(=O)Nc2ccc(C(F)(F)F)cc2)sc2nc(-c3cccs3)ccc12	–	?
OCC1OC(n2cnc3c(=S)nc[nH]c32)C(O)C1O (stereo unspecified)	–	–
CCn1cc(/C=C2\SC(=O)N(CC(=O)Nc3ccc4c(c3)OCO4)C2=O)c2ccccc21	–	3.16µM
O[C@@H](c1cc(C(F)(F)F)nc2c(Cl)cc(Cl)cc12)C1CCCCN1 (stereo partly specified)	–	–
CNC(=O)c1c(NC(=O)c2nc(SCc3ccc(C)cc3)ncc2Cl)sc2c1CCCC2	–	–
Cc1ccsc1-c1nc(C(N)=O)c2[nH]c(=O)n(-c3ccc(Cl)cc3)c2n1	–	10µM
Cc1cc2oc(=O)cc(-c3ccccc3)c2c(C)c1-c1cccc(N)c1	–	?
O=C(CSc1nnc(-c2c[nH]c3ccccc23)o1)N(Cc1ccccc1)c1ccc(F)cc1	–	13µM
Cc1cccc(N2C(=O)NC(=O)/C(=C\c3cccn3-c3ccc(Cl)cc3)C2=O)c1	–	–
CCOc1ccc2nc(SCC(=O)N3c4ccccc4Sc4ccccc43)sc2c1	–	?
CCNCCC1(CC)C(=O)NC(=O)NC1=O	–	–
Cc1ccc(NC(=O)COC(=O)c2csc3c2CCC(C)C3)cc1S(=O)(=O)N1CCCCC1 (stereo unspecified)	–	25.1µM
O=C(CNc1ccc2c(c1)OCO2)N/N=C\c1cn(Cc2ccc(F)cc2)c2ccccc12	–	?
CC(C)c1cc(C(N)=O)c(NC(=O)c2cccc(COc3ccc(Cl)cc3)c2)s1	–	20µM
O=S(=O)(c1ccc2[nH]c3c(c2c1)CCCCC3)N1CCN(c2cccc(Cl)c2)CC1	–	7.9µM
O=C(Nc1ccccc1)Nc1nnc(SCc2ccc(Cl)cc2)s1	–	?
CCN1CCN(c2oc(-c3ccc(COc4ccc(C)cc4)o3)nc2C#N)CC1	–	–
O=C(CCC1N=C2c3ccccc3N=C(SCc3ccc(F)cc3)N2C1=O)NC1CCCCC1 (stereo unspecified)	–	–
COc1ccc(-c2nn(CCC(=O)O)cc2/C=C2\SC(N)=NC2=O)cc1OC	–	–
Cc1sc(NC(=O)/C=C/c2ccc(C(C)C)cc2)c(C#N)c1C	–	25µM
Cc1cccc2c1N(C(=O)CN1C(=O)c3ccccc3C1=O)C(C)(C)c1ssc(=S)c1-2	–	13µM
